An excerpt weighted towards active compounds, which were near 7% of everything screened.
S2 tox – reduces viability in counter-screen for ATXN expression inhibitors. S2 cells (HEK-293 line with an ATXN2-luciferase reporter) viability, CellTiter-Fluor protease fluorescence, 24 h. Potency, µM (titrated, usually from 56.7 µM), hits mostly cytotoxic. 400,000 tested, 0.49% active. AID 651635; further: potency means the concentration at half of the fitted maximal effect; nearly all actives have a fitted effect of over 40% in size
IL-1B inflam inh – inflammasome signaling inhibition, IL-1 beta readout; activity change, % at 57.5 µM; 360,000 tested, 4.7% active; AID 743279; THP-1 LPS/ATP IL-1B secretion, AlphaLISA, 16 h; stronger effect = lower value; in the data active means activity change below about -50%; inconclusive means mostly about -30% to -49%; further: on the % scale 0 is the no-effect control and ±100 the full control effect
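Secreted IL-1B measured by AlphaLISA bead assay after 16 h compound exposure of THP-1 cells; compounds (final up to 57.5 uM) added 1 h before LPS (250 ng/mL) and ATP (1.25 mM) stimulation; lower signal means less secretion.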
Integrin act MD – activators of alpha7 integrin expression for muscular dystrophy | AID 624291 | Potency, µM (titrated, usually from 38.3 µM), without a hit: top-dose activation, hits mostly activators | 350,000 tested, 0.064% active | alpha7betagal myoblasts, beta-gal FDG fluorescence, 48 h;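 further: potency means the concentration at half of the fitted maximal effect; 100% = response of the positive control SU9516; nearly all actives have a fitted effect of over 60% in size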
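alpha7betagal+/- myoblasts (passage 13, 250/well) treated 48 h at 37C with compounds at 1:260 dilution of DMSO stock. Lysed, then beta-galactosidase activity read as FDG fluorescence (ex 480/em 540) after 30 min, with pre-read for autofluorescence.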
ATXN2 expr inh – reduces ATXN2 reporter expression in HEK-293 cells; HEK-293 ATXN2-luciferase reporter, luminescence, 24 h; Potency, µM (doses to about 57 µM), inactives show top-dose activity change, negative = inhibition, actives largely listed as inhibitors; 360,000 tested, 0.72% active; AID 1745845; further: potency means the concentration at half of the fitted maximal effect; on the % scale 0 is the no-effect control and ±100 the full control effect; nearly all actives have a fitted effect of over 55% in size
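ATXN2-luciferase reporter cells (luciferase flanked by upstream and downstream ATXN2 gene portions) were treated 24 h at 37 °C with compounds at up to 57 uM. SteadyGlo luminescence gave expression; GF-AFC fluorescence gave viability.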
DRD3 agonist – agonists of human D3 dopamine receptor | P35462 | D3R DiscoveRx beta-arrestin cells, luminescence, 90 min | max activation, % | 410,000 tested, 0.58% active; in the data active means max activation above about 30%; further: 0% is about no effect
Target sequence (P35462 whole entry, looked up): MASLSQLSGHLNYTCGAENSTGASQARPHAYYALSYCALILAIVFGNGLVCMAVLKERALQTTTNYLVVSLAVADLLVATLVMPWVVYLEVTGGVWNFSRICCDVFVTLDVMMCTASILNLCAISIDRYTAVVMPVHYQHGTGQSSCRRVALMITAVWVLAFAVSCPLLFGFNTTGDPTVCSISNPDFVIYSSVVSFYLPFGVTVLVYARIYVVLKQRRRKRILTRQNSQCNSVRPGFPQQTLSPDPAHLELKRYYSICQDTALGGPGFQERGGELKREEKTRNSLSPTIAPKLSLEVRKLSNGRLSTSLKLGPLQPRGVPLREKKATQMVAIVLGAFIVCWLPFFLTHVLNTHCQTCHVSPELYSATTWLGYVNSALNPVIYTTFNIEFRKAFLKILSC
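Agonist mode: compounds and dopamine controls were applied to plated cells for 90 min at 37 degrees C after an overnight attachment at 1500 cells/well. Luminescent read-out followed 30 - 60 minutes at room temperature with DiscoveRx detection reagent.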
D3 antag – antagonists of human D3 dopamine receptor | P35462 | D3R cells, DiscoveRx beta-arrestin luminescence, antagonist mode; stronger effect = lower value | max response, negative = inhibition, % | 360,000 tested, 2.5% active; in the data active means max response below about -50%; inconclusive means no clear call, values can overlap the other calls; further: on the % scale 0 is the no-effect control and ±100 the full control effect
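Cells expressing the human receptor were seeded at 1500 cells/well, incubated overnight at 37 degrees C in 5% CO2, then exposed to library compounds with dopamine controls for 90 minutes at 37 degrees C before luminescent detection.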
The depositor's hits bear a star; i = inactive; ? = inconclusive; . = no result given. Unless noted, the call rests on the fitted dose curve; in most records, active means well fitted curve in the direction sought with a large enough effect; inconclusive means small, poorly fitted or top-dose-only effect, or another doubt; inactive means no such curve, though single readings can be large; an effect the other way counts as inactive or inconclusive.

SMILES | S2 tox | IL-1B inflam inh | Integrin act MD | ATXN2 expr inh | DRD3 agonist | D3 antag
Cc1nnc(SCC(=O)N2c3ccccc3C(C)(c3ccccc3)CC2(C)C)s1 (centres undefined) | ? | -75.7* | 13.4% | ? | -11.6 | -27.1
Fc1ccc(CCNC(=S)Nc2ccc(F)c(Cl)c2)cc1 | i | -82.9* | 0.1% | ? | 6.7 | -22.4
CC(NCc1ccc2c(c1)OCO2)C(=O)N1CCc2ccccc21 (centres undefined) | i | 24.8 | 12.2% | -11.0% | -11.7 | -107.2*
CCCCOC(=O)/C=C\C(=O)OCCCC | i | -1.6 | 14.6% | -3.3% | -2.2 | 3.3
COc1ccc(CCNCC(O)COc2cccc(Br)c2)cc1 (centres undefined) | i | -58.6* | -62.3% | ? | -6.7 | -8.7
O=C(NNC1=NCCC1)c1cccc(Br)c1 | i | 0.7 | 13.2% | 69.5% | -1.5 | -58.1*
CC(NC(=O)COC(=O)COc1ccc(C(=O)c2ccccc2)cc1)c1ccccc1 (centres undefined) | i | -10.1 | 18.7% | -2.8% | -6.5 | -10.9
CC(O)CNCc1ccc(-c2ccccc2)cc1 (centres undefined) | i | -24.3 | -36.1% | -20.7% | -15.4 | -12.9
CC1CCCN(c2nc(-c3ccccc3O)nc3ccccc23)C1 (centres undefined) | i | . | . | 9.9% | -4.3 | .
CCOc1ccc(S(=O)(=O)Nc2ccc(C(=O)NCC(c3ccco3)N(C)C)cc2)cc1 (centres undefined) | i | 0.0 | 4.0% | 2.6% | -15.0 | 2.4
CCCNC(=O)c1cc(C2CCCN(C(=O)C3CC3)C2)on1 (centres undefined) | i | -5.8 | . | 8.9% | 9.0 | 15.0
Cc1ccccc1Cn1c(-c2cncs2)nc2ccccc21 | i | -52.1* | 23.8% | -3.9% | -4.2 | 10.1
O=C(Nc1ccc(F)cc1F)c1c(C(F)(F)F)ccnc1Oc1cccc(C(F)(F)F)c1 | i | 2.2 | 5.8% | -20.2% | -0.4 | -57.9*
O=C(NCCCn1ccnc1)c1ccccc1Br | i | -2.3 | 1.1% | -10.9% | -2.2 | -10.3
COc1ccc(N2CC(=O)N(c3ccccc3)C2=S)cc1 | i | 0.0 | -0.5% | 24.2% | 2.1 | 3.8
c1ccc(C(c2ccccc2)c2noc(CN3CCC(c4ccncc4)CC3)n2)cc1 | i | -16.9 | 0.0% | -14.4% | 52.4* | -21.7
O=[N+]([O-])c1ccc(N2CCN(CC3CCCCC3)CC2)cc1 | ? | 31.4 | -20.4% | . | -5.3 | -58.0*
O=C(NC1CCCCC1)C(c1ccnc2ccccc12)n1c(=O)c(-c2ccccc2)nc2ccccc21 (centres undefined) | . | 54.7 | . | . | -16.6 | -68.0*
NC(=O)c1cc2ccccc2o/c1=N/NC(=O)c1cccs1 | i | ? | -37.4% | 5.4% | 4.4 | 1.5
Cc1cc(C(c2ccc(O)cc2)c2cc(C)c(O)cc2C)c(C)cc1O | i | -81.8* | ? | -24.5% | -7.9 | -5.9
CC(=O)c1ccc(N2C(=O)N(Cc3ccc(F)cc3)c3ccccc3S2(=O)=O)cc1 | i | . | . | -21.3% | 49.5* | .
COc1ccc(-c2nc(-c3cccc(C)c3)nc(N3CCN(C)CC3)c2C#N)cc1 | i | -20.2 | 6.0% | -21.2% | 2.2 | 9.9
Cc1cccc2cc3c(N)c(C(=O)Nc4ccc(N5CCOCC5)cc4)sc3nc12 | ? | -60.0* | -54.7% | ? | 2.2 | 7.1
CCC(=O)N1CCN(c2ccc(NC(=O)c3cc4ccccc4o3)cc2Cl)CC1 | ? | -114.7* | -28.0% | ? | 14.7 | 20.7
CNc1snc(C)c1C(=O)OCC(=O)Nc1ccc(C)cc1F | i | -7.4 | -22.4% | -9.8% | -4.4 | 8.8
SMILES | S2 tox | IL-1B inflam inh | Integrin act MD | ATXN2 expr inh | DRD3 agonist | D3 antag
c1ccc(-c2nn3c(Cn4nnc5ccccc54)nnc3s2)nc1 | i | 12.7 | -19.1% | 1.3% | -4.8 | -8.9
O=C(CN1CCN(c2ncc(C(F)(F)F)cc2Cl)CC1)NCCNc1ncc(C(F)(F)F)cc1Cl | i | ? | 1.6% | ? | 19.4 | 12.3
Cc1ccc(-c2nn(-c3cc(N4CCNCC4)ccc3[N+](=O)[O-])c(=O)c3ccccc23)cc1 | i | -182.3* | -74.9% | . | -0.7 | -11.3
Nc1nnc(SC2CC(=O)N(c3ccccc3)C2=O)s1 (centres undefined) | i | -88.6* | -24.7% | 4.3% | -1.2 | -54.8*
COc1ccc(C2N(c3ccc4c(c3)OCCO4)C(=O)C2(F)F)cc1OC (centres undefined) | i | -78.7* | -8.9% | 26.9% | 20.2 | 41.1
O=C(Nc1ccc2c(c1)OCCO2)C(C1CC1)N1CCN(C/C=C/c2ccccc2)CC1 (centres undefined) | ? | -13.6 | . | -15.2% | -5.4 | -58.8*
Cc1cccc(C)c1N=Cc1c(O)n(-c2nccs2)c(=O)c2ccccc12 | ? | -50.5* | -17.9% | -7.3% | -0.3 | -0.1
CC(=O)Nc1ccc(NC(=O)CCCc2c[nH]c3ccccc23)cc1 | i | -15.3 | 20.0% | 0.9% | -6.8 | -6.2
Fc1ccc(NC(=S)NCc2ccccc2Cl)cc1 | i | -71.0* | 0.0% | 5.6% | 3.6 | 10.4
COc1ccc(C)cc1NC(=O)CCN1CCN(c2ccccc2)CC1 | i | 11.8 | 16.6% | -5.5% | 39.3* | ?
COc1ccc(Cc2nnc(NC(=O)c3cc(OC)c(OC)c(OC)c3)s2)cc1 | i | 0.0 | -6.2% | 220.3% | 1.6 | 7.0
O=C(Nc1ccccc1C(=O)O)c1ccc(NC(=O)c2ccc(Br)o2)cc1 | i | 41.5 | -37.4% | -3.6% | 114.7* | 43.8
Oc1ccc(F)cc1-c1cc(-c2ccc3c(c2)OCCO3)n[nH]1 | i | -3.1 | 2.3% | 131.5% | -3.7 | -52.8*
Cc1c(N=C2NC(=O)/C(=C/c3ccc(O)cc3)S2)c(=O)n(-c2ccccc2)n1C | ? | -18.0 | 7.9% | 3.7% | -11.0 | -8.7

Screens deposited in PubChem by National Center for Advancing Translational Sciences (NCATS).
